Screens: PubChem BioAssay, several laboratories
In the library only some 2.2% were active in any assay of this set; here they are far more common.
BaF3 parental = counter-screen for JAK2V617F inhibitors: parental Ba/F3 viability inhibitors; CellTiter-Glo ATP luminescence; inhibition, % at 5.6 µM; 220,000 compounds, 1.1% hits;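 active means inhibition above a per-campaign cutoff, the mean inhibition of all tested compounds plus 3 SD, cut at about 27% in these data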
aSyn 5UTR inh = MLPCN primary screen, SNCA 5' untranslated region; inhibition, % (tested at 7.5 µM); AID 1813; alpha-synuclein 5'UTR reporter, inhibitor activity; 300,000 compounds, 0.82% hits; in the data active means inhibition above about 60%;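 further: H4 neuroglioblastoma cells stably carrying SNCA 5'UTR luciferase fusion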
Ba/F3 V617F tox = loss of viability in JAK2V617F-driven Ba/F3 cells; Ba/F3 EpoR-JAK2V617F viability, ATP luminescence; inhibition, % at 5.6 µM; 220,000 compounds, 1.1% hits; AID 1446;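 active means inhibition above the campaign mean plus 3 SD over all tested compounds, cut at about 24% in these data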;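 further: cytokine-independent growth of Ba/F3 cells driven by EpoR plus mutant JAK2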
APP 5UTR inh = APP translation inhibition; AID 1285; 190,000 compounds, 0.82% hits; SH-SY5Y APP 5'UTR-luciferase reporter, luminescence; inhibition, % at 2 µM;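 active means inhibition above a set limit, derived from the sample mean plus 3 SD, cut at about 45% in these data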
IEC-6 cytotox = kills IEC-6 intestinal cells in KLF5 counter-screen; IEC-6 cytotoxicity, luminescence viability; inhibition, % at 5 µM; 290,000 compounds, 0.78% hits; AID 1825; in the data active means inhibition above about 22%
KLF5 inhibitor = kruppel-like factor 5 inhibition; DLD-1 KLF5 promoter-luciferase reporter, luminescence; 290,000 compounds, 0.23% hits; inhibition, % at 5 µM; AID 1700;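 active means inhibition above a per-plate limit of that plate's mean compound inhibition plus 3 SD, cut at about 60% in these data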;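 further: higher means less KLF5 promoter-driven luciferase light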
Hits are given with their value; n = inactive; x = not tested or not shown.

SMILES	BaF3 parental	aSyn 5UTR inh	Ba/F3 V617F tox	APP 5UTR inh	IEC-6 cytotox	KLF5 inhibitor
CCCCC(O)(CCCC)C(=O)NN(C(=O)OC)c1ccc(C)cc1	n	n	n	x	n	n
Cc1cc(C)nc(Nc2cccc(C(F)(F)F)c2)n1	x	n	x	x	n	n
COc1ccc(O)c(/C=N/NC(=O)c2ccc(OCc3cccc(Br)c3)cc2)c1	n	82.3	n	65.5	n	n
Cc1ccc(-c2nc3ccccn3c2Nc2ccccc2)o1	92	n	n	n	n	n
CC(=O)Nc1ccc(S(=O)(=O)Oc2ccc3c(c2)C(C)=CC(C)(C)N3)cc1	73.4	n	79.9	n	32.7	n
N/C(=N\OC(=O)c1ccc(=O)n(Cc2ccccc2)c1)c1ccccn1	n	n	n	n	n	n
O=C(CNC(=O)c1ccccc1Br)N/N=C/c1ccccc1O	n	n	n	n	n	n
O=c1c2ccccc2cnn1CCOc1ccccc1	n	72	n	n	n	n
O=C(/C=C/c1cccnc1)/C=C/c1cccnc1	103	x	95	x	49	n
CCCC1=[N+](CC(=O)c2ccccc2)CCn2c(C)ccc21	27	n	32	n	n	n
CC1=CC(C)(C)N(S(=O)(=O)c2ccc(F)cc2)c2ccccc21	n	n	n	n	n	n
CS(=O)(=O)c1nc(-c2ccccc2)cc(C(F)(F)F)n1	n	n	n	62.4	n	n
CCCCNC(=S)NCC(c1ccccc1)c1c[nH]c2ccccc12 (centres undefined)	x	n	x	x	n	n
Cc1nc(NC2=NCN(C3CCCCC3C)CN2)nc2ccccc12 (centres undefined)	n	x	n	n	n	n
COc1cc(-c2cc(=O)c3c(O)c(OC)c(OC)c(O)c3o2)ccc1O	n	87.3	n	n	n	n
CN(C)c1nnnn1-c1ccc(Cl)cc1Cl	n	n	n	n	n	n
COc1ccc(-c2cn3c(C)c(C(=O)Nc4cc(NC(C)=O)ccc4OC)sc3n2)cc1	43.9	n	48.7	n	n	n
O=C(Cn1ncc(Cl)c(Cl)c1=O)N1CCOCC1	n	n	n	n	n	n
Cc1cccc2c1cnn2C(=O)CCC(=O)NCc1ccc(F)cc1	x	n	x	x	n	n
COc1ccc(/C=C2\SC(=S)N(CCCC(=O)Nc3ccc(O)cc3)C2=O)cc1	n	78	n	x	n	n
C=CCNc1nc(N)c([N+](=O)[O-])c(N2CCCCCC2)n1	x	69.3	x	x	n	n
CC1(C)Cc2c(sc(NC(=O)C(=O)N3CCCCC3)c2C(N)=O)CO1	x	n	x	x	n	n
CCCOc1ccc(OCCSc2nnc(N)s2)cc1	40	n	24	n	n	n
COC(=O)c1cc2c(N)c(C(=O)c3ccccc3)sc2nc1C(OC)OC	n	n	n	x	n	n
CC1CCc2c(sc(NC(=O)CSc3ncn[nH]3)c2C#N)C1 (centres undefined)	n	90.5	n	x	n	n
SMILES	BaF3 parental	aSyn 5UTR inh	Ba/F3 V617F tox	APP 5UTR inh	IEC-6 cytotox	KLF5 inhibitor
Nc1cc[n+](CC(=O)c2ccc3c(c2)OCCO3)cc1	71.1	n	90.0	n	n	n
CCOc1ccccc1CNC(=O)C1CCN(c2nnc(C)c3c(C)n(-c4ccc(C)cc4)nc23)CC1	x	78.0	x	x	n	n
N#CC(C#N)=C1C=CC=CN1/C(=C\c1ccco1)C(=O)c1ccc(Cl)cc1	n	x	n	96	n	n
Cc1c(C(=O)N/N=C/c2ccc(Cl)cc2)[nH]c2ccc(Cl)cc12	n	n	n	92.7	n	n
COc1ccc(C2=NOC(C(=O)NCc3ccccc3)C2)cc1 (centres undefined)	n	n	n	n	27	n
CN(C(=O)COC(=O)c1nc(Cl)c(Cl)c(Cl)c1Cl)C1CCS(=O)(=O)C1 (centres undefined)	n	n	n	59	n	n
Cc1ccc2c(c1)CCCN2C(=O)c1ccc2c(c1)OCO2	30	n	29	n	n	n
COc1ccc(C(=O)C(CN2CCCC2)c2ccccc2)cc1 (centres undefined)	28.7	n	79.7	86.0	n	n
C#CCOCCOCCOCCNc1nc(N2CCN(C(=O)[C@H]([C@@H](C)O)n3cc(CCCCN)nn3)CC2)nc(N2CCN(C(=O)[C@H](Cc3ccc(O)cc3)n3cc(CCO)nn3)CC2)n1	62.9	n	n	n	n	n
CCC(C)C(=O)Nc1nnc(CCc2ccccc2)s1 (centres undefined)	x	n	x	x	n	n
CCCCc1c(O)cc(C)[nH]c1=O	n	n	n	x	n	n
CCOC(=O)c1sc2ncn(C(C)C(=O)OC)c(=O)c2c1C (centres undefined)	n	n	n	n	n	n
Cc1cc2oc(C(=O)NCc3ccccc3)cc(=O)c2cc1C	x	n	x	x	21.9	n
O=C(Nc1ccc(Cl)c(Cl)c1)Nc1ccc(N2CCCC2)c(S(=O)(=O)Nc2ccccc2Cl)c1	n	95	n	n	n	n
CC(C)C1C(C#N)=C(N)Oc2n[nH]c(-c3cccs3)c21 (centres undefined)	n	n	n	n	n	n
CCc1cccc2c1Sc1ccccc1CC2N1CCNCC1 (centres undefined)	x	104	x	x	x	x
CN(C)c1ccc(/C=N/Nc2nc3ccccc3o2)cc1	x	67	x	x	n	n
CCc1cc2c(cc3c(=O)n(CC(=O)NCCCN4CCCCCC4)nc(CC)n32)s1	x	n	x	x	n	n
CC1CCC(NCCNC(=O)c2ccco2)CC1 (centres undefined)	x	n	x	x	n	n
C=CCSc1nc2ccccc2n1C(=O)/C=C/c1cc(OC)c(OC)c(OC)c1	n	n	n	57.6	n	n
O=C1/C(=C/c2ccccc2[N+](=O)[O-])COc2ccccc21	n	n	n	86	n	n
CCN1/C(=C\C(=S)Nc2ccccc2)Sc2ccccc21	n	n	n	n	n	n
CC1C/C(=C/c2ccccn2)C(=O)/C(=C/c2ccccn2)C1 (centres undefined)	73	89	52	98	n	n
CCCN1CCN(CCCNC(=O)c2ccc(CS(=O)c3ccc(OC)cc3)o2)CC1 (centres undefined)	x	n	x	x	n	n
Cc1cccc2c1Sc1ccc(Cl)cc1CC2N1CCNCC1 (centres undefined)	x	104	x	x	x	x
SMILES	BaF3 parental	aSyn 5UTR inh	Ba/F3 V617F tox	APP 5UTR inh	IEC-6 cytotox	KLF5 inhibitor
Cc1n(Cc2ccccc2)c2ccccc2[n+]1Cc1ccccc1	x	n	x	x	n	n
CCN1C(=O)C(=Cc2cccc(OC)c2Oc2ccc([N+](=O)[O-])cc2[N+](=O)[O-])SC1=S	x	80.3	x	x	n	n
COc1ccc(CCNc2ncnc3sccc23)cc1OC	69	n	64	n	n	n
Cc1cc(C)c2nc(Cl)c(CN(Cc3ccco3)C(=O)Nc3ccccc3C)cc2c1	n	n	n	57	n	n
COCCN(CC(=O)NCC1CCCO1)C(=O)CCC(=O)Nc1cc(C)ccn1 (centres undefined)	n	n	n	n	n	n
Cc1ccc2c(c1)c(C)cc[n+]2Cc1ccccc1	70	n	94	n	n	n
COc1ccccc1Oc1ccc(S(=O)(=O)N2CCOCC2)cc1S(=O)(=O)N1CCOCC1	n	n	n	n	n	n
